# PubChem BioAssay (NCI)
# “And” between values parts separate entries of the source, which are not always exact repeats. Equal entries are not always repeated. This is part of a sample that, as a whole, favours compounds with a hit. Of some 83,000 tested, about 20% had one in any assay.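 Compound tested at a single concentration for 48 hours in 96-well plates; a percent growth value below 10 was scored as active.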 The source made the active and inactive calls.
# Tested on: SK-MEL-28 melanoma
# Assay: NCI-60 one-dose screen, 48 h (100 = growth as untreated, 0 = no growth, -100 = all killed)
# Settings: 10 µM
# Experimental: Growth inhibition of the SK-MEL-28 human tumor cell line is measured as a screen for anti-cancer activity. Cells are grown in 96 well plates and exposed to the test compound for 48 hours. Compounds are tested at a single concentration, which is 10^-5 M for most compounds. The reported endpoint is percent growth (GI% or GIPRCNT), where numbers from 0 - 100% represent growth inhibition, and numbers from -100% - 0 represent cell death. For example, a value of 40 represents 60% growth inhibition. A value of 0 means no net growth occurred over the course of the experiment. A value of -40 indicates 40% of cells at the beginning of the experiment died by the end of the experiment. A value of -100 means all cells are dead at the end of the experiment.
# NCI-60 Human Tumor Cell Lines Screen was performed using the standard one-dose NCI protocol, which is described in more detail at https://dtp.cancer.gov/discovery_development/nci-60/default.htm.
# Compounds with GIPRCNT values below 10 were considered active. Activity score was based on GIPRCNT using the following formula: […]
# Score is 0 for GIPRCNT values of 100 or above, 50 for GIPRCNT values of 0, and 100 for GIPRCNT values of -100.
row,Compound,growth
1,COc1ccc(Cl)cc1C(=O)NCCc1ccc(S(=O)(=O)NC(=O)NC2CCCCC2)cc1,132% (inactive) and 118% (inactive)
2,CC#C[C@]1(O)CC[C@H]2[C@@H]3CCC4=CC(=O)CCC4=C3[C@@H](c3ccc4c(c3)OCO4)C[C@@]21C,108% (inactive)

# Same assay, conditions: 10 µM unless noted
row,Compound,growth
1,CCN(CC)CCOc1ccc(/C=N/Nc2nc3c([nH]2)c(=O)n(C)c(=O)n3C)cc1,115% (inactive) and 112% (inactive)
2,CCN(CC)CCC(CNc1c2ccc([N+](=O)[O-])cc2nc2cc(OC)c(OC)cc12)c1ccccc1 (stereo not given),-84.8% (active)
3,CNc1cc(-c2cccc(OC(F)(F)F)c2)nc2ccc(N3CCCC3)cc12,-66.3% (active) and -82.3% (active) and -64.4% (active)
4,CC1=CCC2CC1C2(C)C (stereo not given),97.5% (inactive) and 102% (inactive)
5,COc1cc(C(=O)c2ccc3c(c2)OCO3)cc(OC)c1OC,46.7% (inactive) and 43.2% (inactive)
6,CCOC(=O)c1sc(N)nc1-c1ccccc1,109% (inactive)
7,CC(=O)C(/C=N/C(N)=O)=C(/C)O,115% (inactive)
8,Nc1nc2ncc(CNc3ccc(C(=O)N[C@@H](CCc4nn[nH]n4)C(=O)O)cc3)nc2c(=O)[nH]1,97.5% (inactive) and 110% (inactive)
9,Nc1ccc2[nH]c(-c3ccccc3)cc(=O)c2c1,86.5% (inactive)
10,CCN(CC)CCCC(CNc1ccnc2cc(Cl)ccc12)c1ccc(Cl)cc1 (stereo not given),-83.7% (active) and -85.7% (active)
11,O=S(=O)(Nc1ccccc1)C1CCCCC1,110% (inactive) and 108% (inactive)
12,O=C(CN1CCOCC1)N1CCOCC1,123% (inactive) and 107% (inactive)
13,CC1=C(/C=C/C(C)=C/C=C/C(C)=C/C=N/NC(=S)NC(=S)N/N=C/C=C(C)/C=C/C=C(C)/C=C/C2=C(C)CCCC2(C)C)C(C)(C)CCC1,-24.4% (active) and -57.5% (active)
14,OCCN1CCN(CCCN2c3ccccc3Sc3ccc(Cl)cc32)CC1,-33.9% (active) and 56.1% (inactive)
15,CN(C)c1ccc(/C=C(\C#N)c2ccccc2)cc1,97.7% (inactive) and 70.6% (inactive) and 64.5% (inactive)
16,CCNC(=O)Nc1ccc(-c2nc3c(c(N4CCOC[C@@H]4C)n2)CCN(C2COC2)C3)cc1,25.1% (inactive) and -5.25% (active)
17,O=C(N/N=C/c1cccc2ccccc12)C1CC1,111% (inactive) and 104% (inactive)
18,Cc1cc(O)c(C(C)C)cc1S(=O)(=O)O (tested in a mixture with another compound),110% (inactive) and 40.6% (inactive) and 107% (inactive)

row,Compound,growth
1,CCCCOc1cc(C(=O)NCCN(CC)CC)c2ccccc2n1,102% (inactive) and 104% (inactive)
2,CC1(c2ccc3ccccc3c2)CCC(=O)O1 (stereo not given),102% (inactive)
3,COc1cc(Nc2nc3ccccc3nc2NS(=O)(=O)c2ccc(NC(=O)c3ccc(C)c(OC)c3)cc2)cc(OC)c1,63.8% (inactive) and -17.5% (active)
4,Nc1ncnc2c1ncn2C1CC(O)C(CO)O1 (stereo not given),123% (inactive) and 115% (inactive)
5,O=[N+]([O-])c1ccccc1/C=N\Nc1ccccc1,115% (inactive) and 117% (inactive)
6,O=C(Nc1cccc(-n2ccc3c(NC(=O)c4ccccc4)nccc32)c1)c1ccc(Cl)c(C(F)(F)F)c1,-38.9% (active) and 79.8% (inactive)
7,OC(CSc1ccccc1)CN1CCN(c2cccc(Cl)c2)CC1 (stereo not given),103% (inactive) and 99.1% (inactive)
8,CC(C)CNC(=O)c1ccccc1C(=O)NC1(C(=O)NCC(C)C)CCCC1,117% (inactive) and 115% (inactive)
9,CCOc1ccc(Nc2c3ccccc3nc3ccccc23)cc1,106% (inactive) and 46.8% (inactive) and 66.1% (inactive)
10,CC(=O)Nc1cccc2c1CCCC2,104% (inactive) and 107% (inactive)
11,O=C(Cc1cccc2ccccc12)N/N=C/c1ccc2c(c1)CCC2,81.4% (inactive)
12,CC1=C(/C=C/C(C)=C/C=C/C(C)=C/C(=O)O)C(C)(C)CCC1,109% (inactive) and 116% (inactive)
13,O=C(N/N=C/c1ccccc1)N/N=C/c1ccccc1,121% (inactive) and 113% (inactive)
14,Cc1cc(-c2ccc(NS(=O)(=O)c3ccccc3)c(C)c2)ccc1NS(=O)(=O)c1ccccc1,92.2% (inactive) and 109% (inactive)
15,COC(=O)/C=C/c1cc(O)c2c(c1)C(C(=O)OC)C(c1ccc(O)c(O)c1)O2 (stereo not given),55.3% (inactive) and 53% (inactive)
16,O=C1NC(=O)C2(CCc3ccccc32)N1 (stereo not given),123% (inactive)
17,CN1CCN(CCC=C2c3ccccc3Sc3ccc(S(=O)(=O)N(C)C)cc32)CC1,-54.1% (active) and -73.3% (active)
18,CN(C)c1ccc(C(=C2C=CC(=[N+](C)C)C=C2)c2ccccc2Cl)cc1,-93.7% (active) and -96.8% (active)

# Same assay, conditions: 100 µM
row,Compound,growth
1,COc1ccc(Cl)cc1C(=O)NCCc1ccc(S(=O)(=O)NC(=O)NC2CCCCC2)cc1,57.5% (inactive)
2,CC#C[C@]1(O)CC[C@H]2[C@@H]3CCC4=CC(=O)CCC4=C3[C@@H](c3ccc4c(c3)OCO4)C[C@@]21C,-52.3% (active)
